Records with an inconclusive call do not appear. Unmarked numbers belong to inactive results. Calls of active or inactive are those of the source. The call rests on the fitted dose curve; in most records, active means well fitted inhibition curve with a large enough effect in the repeat runs; inconclusive means weak or mixed curves; inactive means flat fitted curve, though single readings scatter.

The values below come from PubChem BioAssay (Tox21).
On the % scale 0 is the no-effect control and ±100 the full control effect.

Sequence of Luciferin 4-monooxygenase (Photinus pyralis) (P08659 whole entry, looked up): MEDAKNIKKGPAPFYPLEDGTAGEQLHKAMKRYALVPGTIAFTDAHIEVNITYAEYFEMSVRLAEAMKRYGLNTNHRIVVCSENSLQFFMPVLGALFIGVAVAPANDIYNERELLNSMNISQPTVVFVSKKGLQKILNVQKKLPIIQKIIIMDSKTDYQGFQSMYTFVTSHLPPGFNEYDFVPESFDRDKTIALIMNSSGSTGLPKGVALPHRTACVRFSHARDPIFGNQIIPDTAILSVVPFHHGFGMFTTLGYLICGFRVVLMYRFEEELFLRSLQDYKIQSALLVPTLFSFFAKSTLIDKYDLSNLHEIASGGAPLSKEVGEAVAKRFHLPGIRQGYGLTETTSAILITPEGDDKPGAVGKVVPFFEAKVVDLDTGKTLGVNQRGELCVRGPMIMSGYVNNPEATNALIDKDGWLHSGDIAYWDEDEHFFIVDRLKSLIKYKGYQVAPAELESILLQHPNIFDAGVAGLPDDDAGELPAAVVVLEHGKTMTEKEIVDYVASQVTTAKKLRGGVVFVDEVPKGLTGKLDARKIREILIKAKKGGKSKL

In the assay the target is Luciferin 4-monooxygenase (Photinus pyralis) (UniProt P08659). In words: qHTS assay to identify small molecule inhibitors of firefly luciferase (AID 1224835). Further: nearly all actives have a fitted effect of over 25% in size. To be noted: purified P. pyralis luciferase, luminescence inhibition; series mostly up to 115 µM; activity change, negative = inhibition: at the top concentration. From the text:
U.S. Tox21 Program National Center for Advancing Translational Sciences [NCATS] NIH Chemical Genomics Center [NCGC] U.S. Environmental Protection Agency [EPA] National Institutes of Environmental Health Sciences [NIEHS] National Toxicology Program [NTP] U.S. Food and Drug Administration [FDA] Tox21 Assay Overview: Firefly (Photinus pyralis) luciferase is one of the most commonly used transcriptional reporters. Firefly luciferase reporter-gene assays are generally considered one of the most sensitive assay types (Wood, 1995; Wood, 1998). However, it was initially observed, in 1991, by Thompson et al., that compounds that resemble the substrates of firefly luciferase (FLuc) can act as competitive inhibitors of the enzyme, and that these compounds, upon interaction with luciferase in the cell, can actually stabilize the protein and increase its half-life. Previous profiling work by other groups to determine the prevalence of compounds that affect FLuc enzymatic activity (PubChem AID 411) identified that ~3% of the MLSMR library (then at ~72K) inhibited FLuc. […] Thus the Tox21 10K library is profiled for activity against FLuc using a biochemical assay of purified FLuc and KM concentrations of FLuc substrates (D-luciferin and ATP).
These assay plates were then treated with 23nL of compound or DMSO using a Kalypsys pin tool, which allows for delivery of a 6-point interplate titration of each compound to the assay plate (quantitative HTS.) 1 uL of firefly luciferase mix (containing 50 mM Tris acetate, pH 7.6, 0.04 uM P. pyralis luciferase, 0.01% Tween, 0.05% BSA and dH2O) was then delivered by FRD to each well. Luciferase activity was then measured using a ViewLux CCD imager.
On the technique in general: In qHTS, concentration-response curves come from the screen itself.
Consider `CC/C=C\CCOC(=O)CCCCC`, for which the “activity change, negative = inhibition” value is -7.73%.
The same measure, in the same setting: with `COc1ccc(S(=O)(=O)Nc2nnc(CC(C)C)s2)cc1` the figure was -2.22% [at 52.9 µM]; with `COC(=O)/C=C(/C)N`, 1.5% [at 52.9 µM]; with `CCc1cc(Cl)c(OC)c(C(=O)NC[C@@H]2CCCN2CC)c1O`, -0.132% [at 52.9 µM].
Still for that read-out and setting: with `CC1=C(CC(=O)O)c2cc(F)ccc2/C1=C\c1ccc(S(C)(=O)=O)cc1` the figure was -13.1% [at 52.9 µM]; with `CC(C)c1ccccc1`, -1.91%; with `Cn1cnc2c(F)c(Nc3ccc(Br)cc3Cl)c(C(=O)NOCCO)cc21`, 0.657% [at 52.9 µM].
The same measure, in the same setting: to `COC(=O)c1ccc(OC)cc1` belongs -1.26%.
Take `CO[Si](C)(C)OC`: the “activity change, negative = inhibition” value was 5.28%.
For `CCCCc1ccc2nc(NC(=O)OC)[nH]c2c1`, the Potency was 3.47 µM (active).
Same read-out and setting: with `COc1cc2c(cc1N)oc1ccccc12` the figure was 36.3 µM (active).
With `COC(C)CCO` (stereo not given), the “activity change, negative = inhibition” value is 4.01%.
Still for that read-out and setting: with `CC1=NN(c2cc(Cl)c(S(=O)(=O)O)cc2Cl)C(=O)C1N=Nc1ccc(S(=O)(=O)O)cc1` (stereo not given) the figure was -11.1%; with `CCOC(=O)COc1ccc2c(c1)CC(NCC(O)c1cccc(Cl)c1)CC2` (stereo not given), -0.638%; with `O=C1N(c2ccccc2)c2ccccc2C1(Cc1ccncc1)Cc1ccncc1`, 0.96% [at 52.9 µM].
On the same count and under the same terms, to `CC[C@H]1CC[C@H](NCc2cc3c(cc2OC)[C@H]2C[C@H]2C(=O)N3C)[C@H](c2ccccc2)N1` belongs 4.56%; to `O=c1[nH]c(=O)n([C@H]2C[C@H](O)[C@@H](CO)O2)cc1C(F)(F)F`, 0% [at 52.9 µM].
For the molecule `CC(=O)O[C@H]1CC[C@@]2(C)C(=CC[C@@H]3[C@@H]2CC[C@]2(C)C(C(C)=O)=CC[C@@H]32)C1`, the “activity change, negative = inhibition” value was 2.67% [at 52.9 µM].
Turning to `CCCN(CCC)C(=O)C(CCC(=O)O)NC(=O)c1ccccc1` (stereo not given), the “activity change, negative = inhibition” value was -3.87% [at 52.9 µM].
In the case of `Nc1ccc(Oc2ccc(N)c(N)c2)cc1`, the Potency was 7.96 µM (active).
With `OCCN1CCN(CCO)CC1`, the “activity change, negative = inhibition” value was 6.7%.
Still for that read-out and setting: to `CCCCCCCCCCCCCCCCOP(=O)([O-])OCC[N+](C)(C)C` belongs 0.335% [at 52.9 µM]; to `O=CCCc1ccccc1`, 1.76%; to `CCc1cc2cc(OC)c(OC)cc2c(Cc2ccccc2)n1`, 2.31% [at 52.9 µM].
On the same count and under the same terms, to `OCCN(CCO)CCN(CCO)CCO` belongs 7.92%; to `CC(C)S`, 4.31%.
In the case of `Cc1cccc(C)c1NC(=O)CN1CCCCCC1`, the “activity change, negative = inhibition” value is 4.93% [at 52.9 µM].
In the case of `CCN[C@H]1CN(CCCOC)S(=O)(=O)c2sc(S(N)(=O)=O)cc21`, the “activity change, negative = inhibition” value was 0.495% [at 52.9 µM].
On to `CN(C)C(=O)NC1(c2ccccc2)CCN(CCC[C@]2(c3ccc(Cl)c(Cl)c3)CCCN(C(=O)c3ccccc3)C2)CC1`, for which the activity change, negative = inhibition was -2.4% [at 23.6 µM].
The same measure, in the same setting: to `Cc1nc(N)nc(N)c1-c1ccc(Cl)c(Cl)c1` belongs 1.01% [at 52.9 µM]; to `CS(=O)(=O)c1ccc([C@@H](O)[C@@H](CF)NC(=O)C(Cl)Cl)cc1`, 1.9% [at 52.9 µM].
For the molecule `Cc1ncc(CO)c(CN)c1O`, the “activity change, negative = inhibition” value was -0.353% [at 52.9 µM].
Same read-out and setting: to `CCCCCCC` belongs -11.6%.
The same measure, in the same setting: to `Cc1ccc(C=O)s1` belongs -2.75%; to `CC(=O)OC1C2(C)CCC(C2)C1(C)C` (stereo not given), 0.849%.
Take `Cc1ccc(C)c(N)c1`: the “activity change, negative = inhibition” value was 3.18%.
The same measure, in the same setting: to `OC[C@H]1O[C@@H](O[C@H]2[C@H](O)[C@@H](O)[C@H](O)O[C@@H]2CO)[C@H](O)[C@@H](O)[C@H]1O` belongs 0.171%; to `CCCS(=O)c1ccc2nc(NC(=O)OC)[nH]c2c1` (stereo not given), -17% [at 52.9 µM]; to `CCc1nnc(NS(=O)(=O)c2ccc(N)cc2)s1`, 0.429% [at 52.9 µM].
On the same count and under the same terms, with `O=C(O)[C@@H](O)[C@H](O)[C@H](O)[C@@H](O)C(=O)O` the figure was -2.16% [at 52.9 µM].
